In all, about 13,000 compounds went through this assay and about 3,200 (25%) showed an effect of 50% or more. Some of the results follow.
tested on: P. falciparum stage V gametocytes; set-up: BacTiter-Glo ATP luminescence viability of purified stage V gametocytes in 384-well plates, per cent inhibition versus DMSO; conditions: 48 h, 5 µM; inhibitor

Structure (SMILES)	% Inhibition [%]
COc1cccc(NC(=O)NC2CCN(c3ccnc(Nc4ccc(F)cc4)n3)C2)c1 (stereo not shown) [TCMDC-133602]	-32.07
CCCCc1ccc(-c2ccc3[nH]c(C)c(Br)c(=O)c3c2)cc1 [TCMDC-135463]	34.89
Cc1cccc2[nH]c(-c3ccc(-c4cccc(NC(=O)C(=O)c5cccn5C)c4)cc3)nc12 [TCMDC-136907]	90.5
Cc1cccc(N2C(N)=NC(N)=NC2(C)C)c1C [TCMDC-137926]	11.29
CCOc1ccccc1C(=O)N1CCc2cc3nccc(N4CCN5CCC[C@H]5C4)c3cc21 [TCMDC-140042]	21.16
Cc1cc(C)c(O)c(-c2cc(C(=O)Nc3ccc(S(=O)(=O)N4CC(C)OC(C)C4)cc3)[nH]n2)c1 (stereo not shown) [TCMDC-125184]	-32.33
CN(C)CCCOc1cccc(NC(=O)Nc2ccc(Cl)c(Cl)c2)c1 [TCMDC-139538]	-5.244
CCN(CC)CCN(Cc1ccc(-c2ccc(C(F)(F)F)cc2)cc1)C(=O)Cn1c(CCc2cccc(F)c2F)nc(=O)c2cc(C)ccc21 [TCMDC-141014]	48.99
COCCn1c(Sc2ccc(C#N)c([N+](=O)[O-])c2)nnc1-c1ccc(N(C)C)cc1 [TCMDC-135613]	43.33
CCCC(C)Nc1nc(C)cc(N[C@@H](CC(C)C)C(=O)NC2CCCC2)n1 (stereo partly shown) [TCMDC-134895]	-73.82
COc1ccc2nccc(N3CCC(CCNCc4cc5c(cn4)OCCO5)CC3)c2c1.Cl [TCMDC-133537]	9.41
CCC(C)NS(=O)(=O)c1ccc2nc(Nc3ccc(C)c(Cl)c3)n(C(C)C(C)C)c2c1 (stereo not shown) [TCMDC-134310]	-65.92
Cc1cccc2[nH]c(-c3cccc(-c4ccc(NC(=O)C(=O)c5cccn5C)cc4)c3)nc12 [TCMDC-136909]	70.67
CN(C(=O)/C=C/c1cc(C(F)(F)F)ccc1F)C1CCN(CCCCCNC(=O)/C=C/c2ccc(Cl)c(Cl)c2)CC1 [TCMDC-139991]	-46.39
O=C(CSc1nccn1C1CCCCC1)Nc1cc(C(F)(F)F)ccc1Cl [TCMDC-124949]	15.12
Nc1nc2cccc3ccc4cccc1c4c32 [TCMDC-142055]	15.08
CC1(C)N=C(N)N=C(N)N1OCCCOc1cc(Cl)c(Cl)cc1Cl [TCMDC-137301]	-2.55
Cc1[nH]c(/C=C2\C(=O)Nc3ccc(S(=O)(=O)Cc4c(Cl)cccc4Cl)cc32)c(C)c1C(=O)N1CCC[C@@H]1CN1CCCC1 [TCMDC-125885]	103.4
CCNC(C)(C)CN(Cc1ccc(-c2ccc(C(F)(F)F)cc2)cc1)C(=O)Cn1c(SCc2ccc(F)cc2)nc(=O)c2c1CCC2 [TCMDC-140977]	131.5
COc1ccccc1N1CCN(Cc2c(NC(C)=O)sc(C)c2C)CC1 [TCMDC-124501]	-13.75
CN(C)C(C)(C)CN(Cc1ccc(-c2ccc(C(F)(F)F)cc2)cc1)C(=O)Cn1c(CCc2cccc(F)c2F)nc(=O)c2ccccc21 [TCMDC-141050]	88.12
O=C(CN1CCN(C(=O)c2ccco2)CC1)Nc1ccc(Br)cc1Cl [TCMDC-124619]	-12.46
COc1ccc(CCNC(=O)c2cc3c(=O)n4cccc(C)c4nc3n(C)c2=N)cc1 [TCMDC-125129]	30.65

Structure (SMILES)	% Inhibition [%]
CC(=O)c1cccc(S(=O)(=O)NCCCNc2nc3cc(C)cc(C)c3cc2C#N)c1 [TCMDC-123734]	8.065
O=C(Nc1ccc(Cn2ncc(N3CCCNCC3)c(Cl)c2=O)cc1)Nc1ccc(OCc2ccccc2)cc1 [TCMDC-133319]	26.32
CN(C(=O)c1cc2c(-c3cncnc3)cccc2[nH]1)c1ccccc1 [TCMDC-134637]	36.22
COc1ccc(CC2(c3ccc(F)cc3)N=C(N)N(CCCc3cccnc3)C2=O)cc1 (stereo not drawn) [TCMDC-136541]	12.34
COc1ccc2nccc(N3CCN(CCNCc4ccc5c(n4)NC(=O)CO5)CC3)c2c1.Cl [TCMDC-141961]	30.82
CC(C)(CNC(=O)[C@@H]1CCCCN1)c1nc(-c2ccc(Cl)c(O)c2)c(-c2ccncc2)[nH]1 [TCMDC-141079]	-69.36
CN(Cc1cccc(F)c1)C1CCN(c2cc(NC(=O)c3ccc(F)cc3)ccn2)CC1 [TCMDC-135018]	1.836
Cc1cc(NC(=O)c2cccs2)ccc1OC1CCN(Cc2ccc(C#N)cc2)CC1 [TCMDC-133954]	61.72
COc1cc(C=CC(=O)N2CCC(CCN3CCC(c4c[nH]c5ccccc45)CC3)CC2)cc(OC)c1 [TCMDC-139938]	103.2
CC(C)CNCc1ccc(-c2ccccc2CN(C(=O)NCCc2ccccc2)C2CCN(Cc3ccccc3)CC2)cc1 [TCMDC-140609]	78.77
CCCCOc1cc2c(cc1OCC)C(C=Cc1ccc(Cl)cc1Cl)=NCC2.Cl [TCMDC-137450]	76.64
O=C(C1CC1)N1c2ccccc2CCc2ccccc21 [TCMDC-123880]	17.87
Cc1cccc(CNc2nc(C)cc(N[C@@H](Cc3ccccc3)C(=O)NCCc3ccccc3)n2)c1 [TCMDC-134889]	-24.79
O=C(NCCN1CCOCC1)c1ccc(CNC(=O)c2ccc(O)c(-c3ccc(Cl)c(Cl)c3)c2)cc1 [TCMDC-140852]	5.208
Cc1ccc(C(=O)N2CCN(Cc3nccs3)CC2)cc1 [TCMDC-140738]	3.888
Cc1nc2nc(N)nc(N)c2c(C)c1Cc1c(Cl)cccc1Cl [TCMDC-137638]	65.23
Clc1ccc(-c2ccc(C=NNc3nc(Nc4ccccc4)nc(Nc4ccccc4)n3)o2)cc1Cl [TCMDC-124152]	3.438
c1cc(CNCCc2ccncc2)cc(-c2csc(-c3nc4ccccc4[nH]3)c2)c1 [TCMDC-132841]	-33.89
CC(NCC(O)Cn1c2ccccc2c2ccccc21)c1ccccc1 (stereo not drawn) [TCMDC-124073]	13.55
Fc1ccc(Nc2ccnc3cc(-c4ccc(CNCCN5CCOCC5)o4)ccc23)c(Cl)c1 [TCMDC-138451]	28.52
O=C(O)CNCC(O)c1ccccc1 (stereo not shown) [TCMDC-131775]	4.722
COc1cccc(OC2CCN(C(=O)c3cc(C(C)(C)C)nn3Cc3ccccc3)CC2)c1 [TCMDC-134143]	-6.866
CCCOc1cc(NC(=O)Nc2ccnc3ccccc23)cc(OCCC)c1 [TCMDC-139491]	3.955

Structure (SMILES)	% Inhibition [%]
O=C(NC1CCC(N2CCC3(CC2)C(=O)NCN3c2ccccc2)CC1)c1cc2ccccc2[nH]1 (stereo not shown) [TCMDC-132886]	76.36
CCOc1cc(C(=O)NC2CC(C)(C)N(C)C(C)(C)C2)ccc1-c1nc2cc(Cl)c(Cl)cc2[nH]1 [TCMDC-140058]	24.71
Cc1cc(OCCCn2ccnc2)ccc1-c1csc(NC(N)=NCc2ccccc2)n1 [TCMDC-138931]	31.69
O=C(c1ccccc1)N1CCC(CN2CCOC(c3ccccc3)(c3ccccc3)C2)CC1 [TCMDC-136346]	86.1
COc1cc2nc(N3CCC(CNC(=O)c4ccc(-c5ccc(C(=O)N(C)C)cc5)cc4)CC3)nc(N)c2cc1OC [TCMDC-138719]	58.63
Cc1cc(NC(=O)NCCN2CCC(NC(=O)c3ccc(C(F)(F)F)cc3)CC2)c2ccccc2n1 [TCMDC-136174]	-43.73
CN(C)CCNCc1ccc(-c2ccc3c(Nc4ccc(Cl)cc4F)ccnc3c2)o1 [TCMDC-138391]	96.42
CC(C)(C(=O)Nc1ccc(C2CCC(NCC3CC3)CC2)c(Cl)c1)c1ccc(C(F)(F)F)cc1 (stereo not shown) [TCMDC-134642]	92.31
CCN(CC)/C(=N/C(=N)Nc1ccc(Cl)c(Cl)c1)NCCCCCCN/C(=N\C(=N)Nc1ccc(Cl)c(Cl)c1)N(CC)CC [TCMDC-131808]	116.2
CCc1ccc(O)c(-c2cc(C(=O)Nc3ccc(OC)c(Cl)c3)[nH]n2)c1 [TCMDC-125072]	5.954
O=C(C=Cc1ccc(-c2ccccc2)cc1)N1CCC(CCN2CCC(c3c[nH]c4ccccc34)CC2)CC1 [TCMDC-139941]	105.7
Cc1cc2ccccc2n1CC(=O)N1CC(C(=O)N2CCCCC2)Oc2ccccc21 (stereo not drawn) [TCMDC-125253]	84.5
O=C(N[C@@H](CC1CCCCC1)C(=O)NC1CCCCC1)c1ccc(O)c(-c2cccc(C(F)(F)F)c2)c1 [TCMDC-140810]	6.892
NC1CCN(Cc2ccc(-c3cccc(-c4nc5ccc(F)cc5[nH]4)c3)cc2)C1 (stereo not shown) [TCMDC-133838]	61.76
Cc1ccc(C)c(Sc2ccc(NC(=O)CN3CCN(C(=O)c4ccco4)CC3)cc2)c1 [TCMDC-124860]	-17.66
COCCN(CCOC)c1ncc(-c2ccsc2)c(-c2nc(C)c(C)s2)n1 [TCMDC-125355]	81.41
CCn1cc(-c2cc(C(=O)Nc3ccc(OC)cc3C)c3ccccc3n2)c(C)n1 [TCMDC-124457]	71.47
CCCNC(=O)c1ccc(N2CCC(c3ccccc3C)CC2)nc1 [TCMDC-134583]	17.76
c1cc(-c2ccc(CNC3CC3)cc2)cc(-c2nc3ccccc3[nH]2)c1 [TCMDC-132538]	-44.27
O=c1cc(NCCCNCc2cc(F)cc(C(F)(F)F)c2)[nH]c2ccccc12 [TCMDC-139726]	25.21
CCOc1ccc(C2CCN(CCCCNC(=O)c3ccc(NC(=O)c4ccc(Cl)cc4)cc3)CC2)c(CC)c1 [TCMDC-138357]	26.78
